Data published in PubChem BioAssay.

Molecular target: E3 ubiquitin-protein ligase XIAP (Homo sapiens) (UniProt P98170)
Test: small molecules binding XIAP protein – biophysical, small-molecule microarray, fluorescence 635 nm, primary screen (AID 1181);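 further: score merges 667 nm emission and signal to noise over triplicate slides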
Settings: higher = more signal

Sequence of E3 ubiquitin-protein ligase XIAP (Homo sapiens) (P98170 whole entry, looked up): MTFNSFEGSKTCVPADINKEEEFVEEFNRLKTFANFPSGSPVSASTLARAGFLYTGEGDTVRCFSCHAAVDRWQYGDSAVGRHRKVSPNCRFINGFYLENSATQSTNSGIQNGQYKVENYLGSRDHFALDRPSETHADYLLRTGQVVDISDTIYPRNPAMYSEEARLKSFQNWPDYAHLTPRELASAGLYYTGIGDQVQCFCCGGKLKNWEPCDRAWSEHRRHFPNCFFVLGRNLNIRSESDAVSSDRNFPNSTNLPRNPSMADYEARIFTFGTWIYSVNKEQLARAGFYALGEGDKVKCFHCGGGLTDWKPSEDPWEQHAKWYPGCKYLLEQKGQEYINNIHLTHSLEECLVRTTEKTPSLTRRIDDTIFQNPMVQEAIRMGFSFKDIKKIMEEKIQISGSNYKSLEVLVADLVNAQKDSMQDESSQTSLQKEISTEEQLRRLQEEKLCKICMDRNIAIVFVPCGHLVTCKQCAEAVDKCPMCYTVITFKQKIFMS

Row | Structure (SMILES) | composite z-score
1 | COC(=O)[C@H](Cc1ccc(O)cc1)N[C@@H](/C=C/C1CC1)[C@H](O)Cc1ccccc1 | 0.85
2 | COc1ccc(CCNC(=O)[C@@H]2c3ccccc3C(=O)N(Cc3ccccc3OC)[C@H]2c2ccc(CO)cc2)cc1 | -0.309
3 | COc1ccc(C(=O)Nc2cccc(CN3C(=O)[C@]4(O[C@H](CC(=O)N5Cc6ccccc6C[C@H]5CO)[C@@H]([Si](C)(C)c5ccc(OC)cc5)[C@@H]4C)c4ccccc43)c2)cc1 | 0.187
4 | C=CCN1Cc2ccccc2[C@H]2OC(c3ccc(OCCCO)cc3)=N[C@@]2(CCS(=O)(=O)c2ccccc2)C1=O | -0.0599
5 | C=CCOC(=O)[C@H]1[C@@H]2C(=O)O[C@@H](c3ccccc3)[C@@H](c3ccccc3)N2[C@@H](c2ccc(OCCOC(=O)[C@H]3C[C@H]4C(=O)N[C@@H](CC(C)C)C(=O)N4[C@H]3c3ccc(O)cc3)cc2)[C@]12C(=O)Nc1ccccc12 | -0.0078
6 | CC1CC/C=C\[C@H]2OC34C=CCN(Cn5nnc6ccccc65)C(=O)[C@H]3N(CCCCCCO)C(=O)[C@@H]4C2C(=O)O1 (stereo not given in full) | -0.244
7 | [N-]=[N+]=Nc1ccccc1C[C@@]1(C(=O)NCc2ccccc2)N=C(c2ccc(OCCCO)cc2)O[C@@H]1c1ccccc1N=[N+]=[N-] | -0.113
8 | Cc1ccc(S[C@]2(C(=O)NCCCN(C)C)CC(=O)N(C3Cc4ccccc4C3)[C@@H]2c2ccc(CO)cc2I)cc1 | -0.0999
9 | CC(C)N1C(=O)c2ccccc2[C@](C)(C(=O)NCC(F)(F)F)[C@@H]1c1ccc(CO)cc1 | -0.0195
10 | CN(C)CCCC[C@@H]1NC(=O)[C@H]2C[C@@H](C(=O)O)[C@@H](c3ccc(O)cc3)N2C1=O | 2.02
11 | O=C1[C@@H]2[C@@H](CC(COc3ccccc3)=C([C@H](O)CCc3ccccc3)[C@@H]2CO)C(=O)N1Cc1ccccc1 | 0.15
12 | C=C(CCCC)/C(=C/C[C@H](OC(=O)c1ccncc1)c1ccccc1OCCO)c1cc(C(=O)OC)ccc1OC | -0.184
13 | CC(C)NC(=O)[C@@]1(C)c2ccccc2C(=O)N(Cc2ccccc2)[C@H]1c1ccc(CO)cc1 | -0.287
14 | COc1ccc(C#Cc2ccc3c(c2)[C@]2(C(=O)N3)[C@H](C(=O)O)[C@H]3C(=O)O[C@H](c4ccccc4)[C@H](c4ccccc4)N3[C@@H]2c2ccccc2OCCO)cc1 | 0.013
15 | CCCCCCc1nc(Cc2cc(OC)c(OC)c(OC)c2)cc2c1[Si](C(C)C)(C(C)C)O[C@H]2c1ccccc1 | -0.491
16 | O=C1C[C@@](C(=O)NCc2ccccc2)(c2ccc([N+](=O)[O-])cc2)[C@@H](c2ccc(CO)cc2)N1C1CCCCC1 | -0.031
17 | O=C(NCc1ccccc1)[C@@H]1c2ccccc2C(=O)N(Cc2cc(C(F)(F)F)cc(C(F)(F)F)c2)[C@H]1c1ccc(CO)cc1 | -0.147
18 | COc1ccc([Si](C)(C)[C@@H]2[C@@H](CC(=O)N(CCO)Cc3ccccc3)O[C@]3(C(=O)N(Cc4ccc(I)cc4)c4ccccc43)[C@H]2C)cc1 | -0.0658

Row | Structure (SMILES) | composite z-score
19 | COCCn1c(C(=O)N(C)C)cc2c1C[C@H]1CN(C(=O)c3ccccc3)[C@@](Cc3ccc(OC)cc3)(C(=O)OC)[C@@H]21 | 0.131
20 | O=C1C2C=CC(C(O)c3cccs3)N(Nc3ccc([N+](=O)[O-])cc3)C2C(=O)N1c1ccccc1 (stereo not given) | -0.177
21 | O=C1O[C@@H](c2ccccc2)[C@@H](c2ccccc2)N2[C@@H](c3ccc(OCCO)cc3)[C@]3(C(=O)Nc4ccc(C#CC5(O)CCCCCC5)cc43)[C@@H](C(=O)Nc3nc4ccccc4s3)[C@H]12 | 0.147
22 | CC(C)[Si](C#CCCc1ccccc1)(O[C@H](c1ccccc1)c1cn(Cc2ccccc2)nn1)C(C)C | -0.0117
23 | COCCOC(=O)N1C(=O)[C@@]2(c3cc(C#CC4(O)CCCCCC4)ccc31)[C@H](c1ccc(O)cc1)N1[C@H](c3ccccc3)[C@H](c3ccccc3)OC(=O)[C@H]1[C@@H]2C(=O)N1CCCCCCC1 | -0.0351
24 | CN1C(=O)C2C(C3CC3)C=C3CN(Cc4cccc(Cl)c4)[C@@H]([C@@H](O)Cc4ccccc4)C3C2C1=O (stereo not given in full) | -0.0264
25 | C=CCC(OC(C)=O)[C@@H]1[C@@H](N(Cc2ccc(-c3ccccc3)cc2)C(=O)c2cccc3ccccc23)c2cc(OCCCO)ccc2N1C(=O)Cc1ccc(OC)cc1 (stereo not given in full) | -0.264
26 | O=C1NC(=O)C2C1C=CC(C(O)c1ccc([N+](=O)[O-])cc1)N2Nc1ccccn1 (stereo not given) | 0.103
27 | CCCCC(O)C1C=CC2C(=O)N(c3ccccc3)C(=O)C2N1Nc1ccccc1 (stereo not given) | 0.366
28 | COCCOC(=O)N1C(=O)[C@@]2(c3cc(C#Cc4ccc(OC)cc4)ccc31)[C@H](c1ccc(OCCO)cc1)N1[C@H](c3ccccc3)[C@H](c3ccccc3)OC(=O)[C@H]1[C@@H]2C(=O)NC[C@H](O)c1ccccc1 | 0.115
29 | O=C1O[C@H](c2ccccc2)[C@H](c2ccccc2)N2[C@H]1[C@@H](C(=O)N1CCN(c3ncccn3)CC1)[C@]1(C(=O)Nc3ccc(C#CCCO)cc31)[C@H]2c1ccc(O)cc1 | -0.088
30 | O=C1C[C@@](C(=O)O)(c2ccc([N+](=O)[O-])cc2)[C@@H](c2ccc(CO)cc2)N1C1CCCCC1 | -0.193
31 | CN(C)CCCNC(=O)[C@@]1(C)c2ccccc2C(=O)N(Cc2ccc(OC(F)(F)F)cc2)[C@H]1c1ccc(CO)cc1 | -0.156
32 | COCCOC(=O)N1C(=O)[C@@]2(c3cc(C#CCCO)ccc31)[C@H](c1ccc(OCCO)cc1)N1[C@H](c3ccccc3)[C@H](c3ccccc3)OC(=O)[C@H]1[C@@H]2C(=O)N1CCCCCCC1 | 0.152
33 | C#CCN1[C@@H](Cc2ccccc2)C(=O)O[C@H](Cc2ccccc2)[C@@H]1/C=C/C1CC1 | -0.208
34 | CC(C)C[C@@H]1NC(=O)[C@@H]2C[C@H](C(=O)NCCCCCCNC(=O)CS)[C@H](c3cccc(OCCO)c3)N2C1=O | -0.122
35 | CCCCCC1=C2CNC(CC(C)C)(C(=O)OC)C=C2C(C)C1=O (stereo not given) | 0.0907
